Residual activity data for 1 molecule are collected here from ChEMBL document CHEMBL2218924, “A broad activity screen in support of a chemogenomic map for kinase signalling research and drug discovery” (Biochem J, 2013).

Test [1] addresses Tyrosine-protein kinase SYK (Homo sapiens) (UniProt P43405). Particulars: at 10 µM.
Test [2] concerns the target T1, Mitogen-activated protein kinase kinase kinase 7 (Homo sapiens) (UniProt O43318).
T1 sequence (whole entry): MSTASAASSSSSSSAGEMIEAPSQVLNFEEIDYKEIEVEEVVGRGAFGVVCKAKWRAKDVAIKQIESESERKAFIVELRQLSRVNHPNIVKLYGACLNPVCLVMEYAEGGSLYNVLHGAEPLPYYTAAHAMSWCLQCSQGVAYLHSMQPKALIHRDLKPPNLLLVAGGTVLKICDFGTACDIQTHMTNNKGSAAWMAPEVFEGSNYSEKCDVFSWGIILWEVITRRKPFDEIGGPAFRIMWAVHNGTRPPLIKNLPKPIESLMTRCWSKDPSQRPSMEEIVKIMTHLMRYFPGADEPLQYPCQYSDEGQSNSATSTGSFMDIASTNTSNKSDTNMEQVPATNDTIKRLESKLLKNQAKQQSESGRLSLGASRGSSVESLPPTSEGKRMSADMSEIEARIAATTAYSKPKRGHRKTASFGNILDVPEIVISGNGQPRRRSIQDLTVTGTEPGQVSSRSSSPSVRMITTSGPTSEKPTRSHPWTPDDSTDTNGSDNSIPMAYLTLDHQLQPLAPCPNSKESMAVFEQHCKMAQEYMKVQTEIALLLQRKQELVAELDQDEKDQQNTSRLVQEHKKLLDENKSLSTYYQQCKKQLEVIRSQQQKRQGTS
Particulars: at 1 µM.

Test [3] deals with T1, Mitogen-activated protein kinase kinase kinase 7 (Homo sapiens). The settings on record: at 10 µM.
Test [4] deals with T2, Serine/threonine-protein kinase TAO1 (Homo sapiens) (UniProt Q7L7X3).
T2 sequence (whole entry): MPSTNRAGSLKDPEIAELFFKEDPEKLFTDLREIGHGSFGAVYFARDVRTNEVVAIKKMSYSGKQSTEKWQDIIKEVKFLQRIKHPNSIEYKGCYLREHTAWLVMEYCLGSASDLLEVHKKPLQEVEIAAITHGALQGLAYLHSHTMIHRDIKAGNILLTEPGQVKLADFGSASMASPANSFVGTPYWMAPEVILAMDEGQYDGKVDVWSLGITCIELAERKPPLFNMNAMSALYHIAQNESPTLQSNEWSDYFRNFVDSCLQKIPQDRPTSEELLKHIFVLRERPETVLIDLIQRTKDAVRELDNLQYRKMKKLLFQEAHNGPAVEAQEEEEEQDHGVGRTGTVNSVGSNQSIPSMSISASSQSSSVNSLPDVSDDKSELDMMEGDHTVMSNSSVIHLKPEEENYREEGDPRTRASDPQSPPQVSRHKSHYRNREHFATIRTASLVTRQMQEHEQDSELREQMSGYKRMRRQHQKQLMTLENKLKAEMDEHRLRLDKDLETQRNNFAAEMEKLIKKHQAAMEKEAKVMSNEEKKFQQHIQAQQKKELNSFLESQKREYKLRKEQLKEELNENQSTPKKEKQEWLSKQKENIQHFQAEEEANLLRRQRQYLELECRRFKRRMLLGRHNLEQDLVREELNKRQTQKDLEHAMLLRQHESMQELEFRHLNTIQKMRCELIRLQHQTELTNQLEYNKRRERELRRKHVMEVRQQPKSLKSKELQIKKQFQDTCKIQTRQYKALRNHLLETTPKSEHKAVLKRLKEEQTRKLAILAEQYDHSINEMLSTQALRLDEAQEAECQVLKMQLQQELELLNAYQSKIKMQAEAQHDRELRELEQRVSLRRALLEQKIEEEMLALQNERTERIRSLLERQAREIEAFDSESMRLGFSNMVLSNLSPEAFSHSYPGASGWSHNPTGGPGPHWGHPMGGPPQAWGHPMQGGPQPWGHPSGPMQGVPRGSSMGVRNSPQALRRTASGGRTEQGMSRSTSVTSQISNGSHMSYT
Particulars: at 1 µM.

Test [5] addresses T2, Serine/threonine-protein kinase TAO1 (Homo sapiens). The settings on record: at 10 µM.
Test [6] concerns the target T3, Serine/threonine-protein kinase TAO3 (Homo sapiens) (UniProt Q9H2K8).
T3 sequence (whole entry): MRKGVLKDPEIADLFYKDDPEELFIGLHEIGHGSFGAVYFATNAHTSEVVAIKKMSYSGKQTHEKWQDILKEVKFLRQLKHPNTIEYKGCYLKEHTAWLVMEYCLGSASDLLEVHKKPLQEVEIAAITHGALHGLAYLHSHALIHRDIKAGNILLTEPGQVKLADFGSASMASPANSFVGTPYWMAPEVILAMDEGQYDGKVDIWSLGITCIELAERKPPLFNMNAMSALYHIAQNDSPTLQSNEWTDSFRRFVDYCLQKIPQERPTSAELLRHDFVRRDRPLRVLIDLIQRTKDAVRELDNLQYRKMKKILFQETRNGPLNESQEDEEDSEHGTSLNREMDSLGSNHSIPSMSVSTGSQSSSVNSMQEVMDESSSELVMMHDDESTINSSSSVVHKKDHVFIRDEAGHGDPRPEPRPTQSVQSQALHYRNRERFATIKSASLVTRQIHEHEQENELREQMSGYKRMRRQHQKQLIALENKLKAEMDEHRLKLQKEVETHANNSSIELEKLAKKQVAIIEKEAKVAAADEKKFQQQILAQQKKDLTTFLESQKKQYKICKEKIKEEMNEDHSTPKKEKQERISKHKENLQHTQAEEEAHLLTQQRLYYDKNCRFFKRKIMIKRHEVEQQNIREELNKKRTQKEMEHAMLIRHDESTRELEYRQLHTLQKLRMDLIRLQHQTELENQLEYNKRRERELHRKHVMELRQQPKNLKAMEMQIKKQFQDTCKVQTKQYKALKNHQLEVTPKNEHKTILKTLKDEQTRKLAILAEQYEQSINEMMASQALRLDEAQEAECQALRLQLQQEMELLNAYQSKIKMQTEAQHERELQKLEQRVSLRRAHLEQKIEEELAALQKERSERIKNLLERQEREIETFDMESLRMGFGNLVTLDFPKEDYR
Particulars: at 1 µM.

The target in test [7] is T3, Serine/threonine-protein kinase TAO3 (Homo sapiens). The settings on record: at 10 µM.
Test [8] addresses T4, TGF-beta receptor type-1 (Homo sapiens) (UniProt P36897).
T4 sequence (whole entry): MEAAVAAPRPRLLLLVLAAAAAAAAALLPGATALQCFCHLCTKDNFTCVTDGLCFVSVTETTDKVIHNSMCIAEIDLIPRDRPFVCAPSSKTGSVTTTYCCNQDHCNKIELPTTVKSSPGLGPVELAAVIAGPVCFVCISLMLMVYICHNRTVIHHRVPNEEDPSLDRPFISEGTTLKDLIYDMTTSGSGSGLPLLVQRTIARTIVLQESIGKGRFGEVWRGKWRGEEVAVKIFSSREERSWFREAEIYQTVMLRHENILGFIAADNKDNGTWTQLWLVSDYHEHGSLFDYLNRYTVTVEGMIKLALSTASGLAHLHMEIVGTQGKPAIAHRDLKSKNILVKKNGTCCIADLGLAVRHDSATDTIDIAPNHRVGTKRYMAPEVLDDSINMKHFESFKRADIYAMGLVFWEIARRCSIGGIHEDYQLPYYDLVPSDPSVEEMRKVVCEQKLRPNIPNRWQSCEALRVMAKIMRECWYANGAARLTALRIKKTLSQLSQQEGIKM
Particulars: at 1 µM.

The target of test [9] is Insulin-like growth factor 1 receptor (Homo sapiens) (UniProt P08069). Particulars: at 1 µM.
Chain of Insulin-like growth factor 1 receptor (Homo sapiens) (P08069 31-736 limits assumed): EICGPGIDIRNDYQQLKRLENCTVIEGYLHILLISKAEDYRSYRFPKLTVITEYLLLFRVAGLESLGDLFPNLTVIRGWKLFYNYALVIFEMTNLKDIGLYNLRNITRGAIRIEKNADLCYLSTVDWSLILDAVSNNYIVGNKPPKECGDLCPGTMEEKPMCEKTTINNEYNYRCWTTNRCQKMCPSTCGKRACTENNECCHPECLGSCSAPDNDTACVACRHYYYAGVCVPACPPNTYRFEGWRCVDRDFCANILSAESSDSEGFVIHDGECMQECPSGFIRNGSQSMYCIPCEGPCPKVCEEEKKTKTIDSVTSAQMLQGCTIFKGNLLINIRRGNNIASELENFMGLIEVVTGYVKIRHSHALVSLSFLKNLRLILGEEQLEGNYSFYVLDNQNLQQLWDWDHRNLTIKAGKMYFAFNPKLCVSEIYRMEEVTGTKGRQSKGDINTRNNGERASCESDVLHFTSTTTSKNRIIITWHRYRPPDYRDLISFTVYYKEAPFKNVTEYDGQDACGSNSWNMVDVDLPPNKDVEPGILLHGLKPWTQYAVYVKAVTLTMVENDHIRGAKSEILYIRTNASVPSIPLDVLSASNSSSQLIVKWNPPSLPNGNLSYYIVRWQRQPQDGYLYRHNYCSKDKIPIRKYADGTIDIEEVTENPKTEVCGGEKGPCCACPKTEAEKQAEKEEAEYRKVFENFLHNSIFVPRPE
Chain of Insulin-like growth factor 1 receptor (Homo sapiens) (P08069 741-1367 limits assumed): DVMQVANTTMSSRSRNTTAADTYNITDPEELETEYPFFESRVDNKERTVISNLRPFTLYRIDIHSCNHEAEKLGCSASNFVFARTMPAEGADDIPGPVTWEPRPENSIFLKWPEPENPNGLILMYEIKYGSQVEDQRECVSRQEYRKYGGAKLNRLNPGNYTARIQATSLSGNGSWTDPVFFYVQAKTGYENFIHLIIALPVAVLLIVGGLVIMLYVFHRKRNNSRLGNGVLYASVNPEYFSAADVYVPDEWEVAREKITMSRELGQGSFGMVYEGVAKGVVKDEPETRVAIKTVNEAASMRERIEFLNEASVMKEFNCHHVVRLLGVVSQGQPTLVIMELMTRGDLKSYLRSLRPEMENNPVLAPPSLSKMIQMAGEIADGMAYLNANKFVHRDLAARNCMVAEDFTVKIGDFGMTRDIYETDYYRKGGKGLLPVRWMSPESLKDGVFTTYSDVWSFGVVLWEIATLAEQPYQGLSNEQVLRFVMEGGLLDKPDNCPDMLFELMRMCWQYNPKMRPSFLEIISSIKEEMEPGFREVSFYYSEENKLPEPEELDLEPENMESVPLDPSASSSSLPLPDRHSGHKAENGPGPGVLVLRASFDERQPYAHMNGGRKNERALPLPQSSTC
Test [10] shares this target. Particulars: at 10 µM.
For test [11], the target named is T5, Inhibitor of nuclear factor kappa-B kinase subunit alpha (Homo sapiens) (UniProt O15111).
T5 sequence (whole entry): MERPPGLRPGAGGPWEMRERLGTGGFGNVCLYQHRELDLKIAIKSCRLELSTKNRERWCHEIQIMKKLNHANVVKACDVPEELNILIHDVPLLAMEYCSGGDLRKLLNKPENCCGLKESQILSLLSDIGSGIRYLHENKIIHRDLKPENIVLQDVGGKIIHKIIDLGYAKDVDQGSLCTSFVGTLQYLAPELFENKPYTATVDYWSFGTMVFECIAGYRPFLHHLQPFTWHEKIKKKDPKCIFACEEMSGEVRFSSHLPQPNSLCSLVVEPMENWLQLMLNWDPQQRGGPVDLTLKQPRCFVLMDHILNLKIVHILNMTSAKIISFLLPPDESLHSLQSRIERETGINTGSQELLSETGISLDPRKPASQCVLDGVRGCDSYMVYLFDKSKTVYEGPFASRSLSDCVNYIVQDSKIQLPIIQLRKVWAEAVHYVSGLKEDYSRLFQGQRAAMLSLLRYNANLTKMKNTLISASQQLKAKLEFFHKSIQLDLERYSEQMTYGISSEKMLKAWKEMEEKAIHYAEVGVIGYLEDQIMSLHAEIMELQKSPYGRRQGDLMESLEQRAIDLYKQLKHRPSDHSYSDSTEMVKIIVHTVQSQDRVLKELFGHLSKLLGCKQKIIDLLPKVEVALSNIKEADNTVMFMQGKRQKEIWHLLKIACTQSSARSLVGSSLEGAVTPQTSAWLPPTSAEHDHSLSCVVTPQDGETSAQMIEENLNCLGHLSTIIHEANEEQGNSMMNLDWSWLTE
Particulars: at 10 µM.

The target in test [12] is T6, Inhibitor of nuclear factor kappa-B kinase subunit beta (Homo sapiens) (UniProt O14920).
T6 sequence (whole entry): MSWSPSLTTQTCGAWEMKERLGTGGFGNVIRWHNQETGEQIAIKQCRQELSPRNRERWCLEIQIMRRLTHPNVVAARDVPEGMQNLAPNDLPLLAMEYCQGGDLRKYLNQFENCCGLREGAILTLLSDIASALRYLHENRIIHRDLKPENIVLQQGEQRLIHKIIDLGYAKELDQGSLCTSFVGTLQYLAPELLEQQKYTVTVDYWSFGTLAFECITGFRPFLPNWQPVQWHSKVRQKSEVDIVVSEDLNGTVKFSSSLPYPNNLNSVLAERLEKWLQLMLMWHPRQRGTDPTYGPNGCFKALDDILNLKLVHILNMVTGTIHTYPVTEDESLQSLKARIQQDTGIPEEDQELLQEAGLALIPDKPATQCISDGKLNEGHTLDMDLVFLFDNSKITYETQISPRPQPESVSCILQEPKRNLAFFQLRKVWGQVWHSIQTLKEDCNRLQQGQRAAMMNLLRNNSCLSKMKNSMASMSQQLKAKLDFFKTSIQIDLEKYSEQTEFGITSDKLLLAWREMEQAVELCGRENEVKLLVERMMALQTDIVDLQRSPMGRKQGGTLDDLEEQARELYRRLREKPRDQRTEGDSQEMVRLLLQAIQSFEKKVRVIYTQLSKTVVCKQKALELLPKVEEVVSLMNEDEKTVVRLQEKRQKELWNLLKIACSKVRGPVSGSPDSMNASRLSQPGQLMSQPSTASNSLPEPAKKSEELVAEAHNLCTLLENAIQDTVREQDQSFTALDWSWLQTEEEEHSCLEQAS
Particulars: at 1 µM.

For test [13], the target named is T6, Inhibitor of nuclear factor kappa-B kinase subunit beta (Homo sapiens). Particulars: at 10 µM.

With `Nc1ncnc2c1cnn2-c1ccccc1`, the residual activity was 92% in test [1]; 89% in test [2]; 88% in test [3]; 94% in test [4]; 80% in test [5]; 100% in [6]. In addition, the residual activity in test [7] was 87%; in test [8] it was 92%; in test [9] it was 88%; in [10], 76%; in test [11], 85%; in test [12], 97%. The molecule also returned a residual activity in test [13] of 86%.
